For 40 compounds, growth results are on record in PubChem BioAssay (NCI).

Compounds without any hit were thinned out: in the full panel of roughly 83,000, 20% have a hit.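 In brief: 96-well plates, 48 h treatment, single concentration, percent growth endpoint.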 Values without a mark were called inactive. Active and inactive are the calls of the source.

This experiment has as its system A498 renal. The experiment is described as follows: NCI-60 one-dose screen, 48 h (100 = growth as untreated, 0 = no growth, -100 = all killed). Conditions: 10 µM unless noted. As to the method:
Growth inhibition of the A498 human tumor cell line is measured as a screen for anti-cancer activity. Cells are grown in 96 well plates and exposed to the test compound for 48 hours. Compounds are tested at a single concentration, which is 10^-5 M for most compounds. The reported endpoint is percent growth (GI% or GIPRCNT), where numbers from 0 - 100% represent growth inhibition, and numbers from -100% - 0 represent cell death. For example, a value of 40 represents 60% growth inhibition. A value of 0 means no net growth occurred over the course of the experiment. A value of -40 indicates 40% of cells at the beginning of the experiment died by the end of the experiment. A value of -100 means all cells are dead at the end of the experiment.
NCI-60 Human Tumor Cell Lines Screen was performed using the standard one-dose NCI protocol, which is described in more detail at https://dtp.cancer.gov/discovery_development/nci-60/default.htm.
Compounds with GIPRCNT values below 10 were considered active. Activity score was based on GIPRCNT using the following formula: […]
Score is 0 for GIPRCNT values of 100 or above, 50 for GIPRCNT values of 0, and 100 for GIPRCNT values of -100.
Consider `Nc1ncc(-c2ccc3ncnc(N4CCc5cc(F)c(Cl)cc54)c3c2)cc1C(F)(F)F`, for which the growth is -50.2% (active).

As for `CC(=O)Cc1nsc(NC(=O)c2cc(-c3cc(Cl)ccc3Cl)oc2C)n1`, the growth was 105%.

For the compound `O=C(/C=C/c1cccc([N+](=O)[O-])c1)c1ccc(Nc2nc(Nc3ccc(F)cc3)nc(Nc3ccc(Cl)cc3)n2)cc1`, the growth was 110%.

`COC(=O)c1ccc(-n2cc(CCCOS(=O)(=O)c3ccc(F)cc3)nn2)cc1`: the growth is 84.4%.

Consider `CCCCCC(C)(O)C(C(=O)O)c1ccccc1` (stereo not given), for which the growth was 90.3%.

As to `C#Cc1ccc(NC(=O)Cc2ccc(/C=C/C(=O)c3nccn3C)cc2)cc1`, the growth is 105%.

In the case of `C=C(C)[C@@H]1CCC[C@]2(C(=O)OC)CC[C@]3(C)[C@@H](CC[C@@H]4[C@@]5(C)CCCNC(C)(C)[C@@H]5CC[C@]43C)[C@@H]12`, the growth was 106%.

In the case of `O=C(CSc1nnc(-c2cc(-c3ccc(Cl)cc3)nc3ccccc23)n1-c1ccccc1)Nc1ccc(Cl)cc1`, the growth is 88.2%.

Regarding `O=C1Nc2ccccc2/C1=C/c1cccn1CCCCCCn1c2ccccc2c(=O)c2ccccc21`, the growth is 103%.

With `O=C(O)c1cc2ccccc2s1`, the growth was 108%.

Turning to `O=C1OCC2=C1C(c1cccc(F)c1)c1cc3c(cc1N2CCO)CCC3` (stereo not given), the growth was 5.8% (active).

`CCN1CCN(c2cc(C(=O)Nc3cccc(Nc4ccc5c(OC)cccc5n4)c3)cc(C(F)(F)F)c2)CC1`: the growth is 57.6%.

Regarding `COC1=C(OC)C(=O)C(CCCCCCCCCCO)=C(C)C1=O`, the growth was 103%.

As to `COc1cc(-c2c(-c3ccccc3)c[nH]c2C(=O)NCCCO)c(OC)c2c1OCO2`, the growth was 74.6%.

For `Cc1ccccc1NC(=O)c1sc2nc3c(cc2c1N)CCCC3`, the growth is -3.82% (active).

Turning to `CC1=NC(=S)NC(c2ccccc2)/C1=C1/CC(c2ccccc2O)NN1` (stereo not given), the growth was 93.8%.

In the case of `CCOC(=O)c1c(N)sc2cc(O)ccc12`, the growth is 104%.

For `C/C(=C(\c1ccc(OCCCN(C)C)cc1)c1ccc(OC(=O)Cc2ccccc2)cc1)c1ccc(Cl)cc1`, the growth is 103%.

For `CC(=O)O[C@H]1C[C@@]2(C)[C@@H](C[C@@H](O)[C@H]3[C@@]4(C)CC[C@H](N5CCCC5)[C@@H](C)[C@@H]4CC[C@@]32C)/C1=C(\CCC=C(C)C)C(=O)O`, the growth was 104%.

In the case of `C#CCOc1cccc(-c2ncnc3cc(NC(=O)CCl)ccc23)c1`, the growth is 59.4%.

Consider `COc1ccc(C(=O)C2OC3=C(C(=O)CC(C)(C)C3)C2c2cccc(Oc3ccccc3)c2)cc1` (stereo not given), for which the growth is 62.9%.

`N#C/C(Sc1nc2sc3c(c2c(=O)n1Cc1ccccc1)CCCC3)=C1/SC=C(c2ccc(Cl)cc2)N1c1ccccc1`: the growth was 120%.

For `CC/C(=C(/c1ccc(Cl)cc1)c1ccc(OCCCN(C)C)cc1)c1ccc(OC)cc1`, the growth is 76.3%.

As for `C=C1C(=O)O[C@H]2[C@H]1CC/C(COC(=O)NCc1ccc(Cn3c(=O)sn(CCCC)c3=O)cc1)=C\CC[C@@]1(C)O[C@@H]21`, the growth was 100%.

`CCOC(=O)c1ccc2c(c1)[n+](=O)c(C(C)=O)c(C(F)(F)F)n2[O-]`: the growth is 12.5%.

As to `CC1=NN(c2cccc(Cl)c2)C(=O)/C1=C\C=C\c1ccccc1`, the growth was 110%.

On to `CC(C)(C)n1cc(-c2ccnc(NCCNS(=O)(=O)c3ccc(C(F)(F)F)cc3)c2)c(-c2ccccc2)n1`, for which the growth was 61.7%.

With `COc1ccc(NC(=O)c2ccc(Cl)cc2Cl)cc1`, the growth was 72.6%.

Regarding `CCCCCCCCNC(=O)[C@@H](N)CSCOC(C)=O`, the growth is 63%.

For the compound `c1ccc2cc(Cn3cc[n+](Cc4ccc5ccccc5c4)c3)ccc2c1`, the growth is 75.9%.

`O=c1ccc2c(ccc3ncccc32)o1`: the growth is 81.8%.

`CCOC(=O)CCC(=O)P(=O)(O)O`: the growth is 107%.

Turning to `CC(=O)Oc1ccccc1C(=O)N(Cc1ccc2c(Cl)cc(Cl)c(O)c2n1)c1ccccc1`, the growth is 57.6%.

On to `COc1cc2nc3cc([N+](=O)[O-])ccc3c(NCCCNCCO)c2cc1OC`, for which the growth is -80.2% (active).

Turning to `COc1cc(NC(=O)c2cncnc2Nc2ccc3c(ccn3Cc3cccc(F)c3)c2)cc(OC)c1`, the growth is 24.3%.

Regarding `O=C(/C=C/c1ccc([N+](=O)[O-])cc1)c1cccc(Nc2nc(Nc3ccccc3)nc(Nc3ccccc3)n2)c1`, the growth was 70%.

As for `CCN1C(=O)N(CC)C2C1NN=c1s/c(=C\c3ccc(F)cc3)c(=O)n12` (stereo not given), the growth is 23.4%.

With `Cc1cccc(C)c1NC(=O)Nc1ccccc1`, the growth is 109%.

In the case of `O=c1c2cccc3c(N4CCOCC4)ccc(c32)c2nc3ccccc3n12`, the growth is 101%.

Take `COC(=O)c1c(C)nc(C)c2c1C(=O)C(Br)=C(NCCCCO)C2=O`: the growth was 115%.
